Common to all, as to assay: NCI-60 one-dose screen, 48 h (100 = growth as untreated, 0 = no growth, -100 = all killed)
Holding throughout (conditions): 10 µM unless noted

Test [1] has as its system SR leukemia.
Test [2] deals with RPMI-8226 leukemia.
Test [3] relates to OVCAR-8 ovarian.
The test system of test [4] is OVCAR-5 ovarian.
Test [5] relates to OVCAR-4 ovarian.
Test [6] relates to SK-OV-3 ovarian.
For test [7], the system named is IGROV1 ovarian.
The test system of test [8] is OVCAR-3 ovarian.
For test [9], the system named is HS 578T breast.
For test [10], the system named is NCI/ADR-RES ovarian.
For test [11], the system named is T-47D breast.
For test [12], the system named is BT-549 breast.
The subject of test [13] is MDA-MB-435 melanoma.
For test [14], the system named is SW-620 colon.
For test [15], the system named is MCF7 breast.
Test [16] relates to HCT-116 colon.
Test [17] deals with HCC-2998 colon.
Test [18] deals with KM12 colon.

Among the data in PubChem BioAssay (NCI) are growth values, retold here.

This is part of a sample that, as a whole, favours compounds with a hit. Of some 83,000 tested, about 20% had one in any assay.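 Interpretation: 100, growth as untreated; towards 0, rising growth inhibition; 0, no net growth; 0 to -100, cell death. Compounds scoring below 10 were considered active.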 Values without a mark were called inactive. The source made the active and inactive calls.

Regarding `CN(C)c1ccc(-c2cc(-c3ccc(Nc4nc(Nc5ccc(Cl)cc5)nc(Nc5ccc(Cl)cc5)n4)cc3)nc(N)c2C#N)cc1`, the growth in [1] was 40.6%; in test [2], -27.1% (active); in test [3], 68%; in test [4], 87.1%; in [5], 88.5%; in [6], 102%. For the same compound, the growth was 55% in test [7]; 88.3% in test [8]; 82.5% in test [9]; 78% in [10]; 41.3% in test [11]; 95.6% in test [12]. Also, the growth in test [13] is 84%; in test [14], 92.8%; in test [15], 41.9%; in [16], 60.5%; in test [17], 107%; in test [18], 74.1%.

As to `C/C(=C(\c1ccc(OCCN2CCCCCC2)cc1)c1ccc(OC(=O)Cc2ccccc2)cc1)c1ccc(Cl)cc1`, the growth in [1] is -44.9% (active); in [2], -40.2% (active); in test [3] it was 9.9% (active); in test [4], 67.6%; in test [5], 36.7%; in test [6], 60.7%. In addition, the growth in test [7] is 64.5%; in test [8] it was 19.8%; in test [9], 23.4%; in test [10], 56.6%; in test [11] it was 10%; in test [12] it was 67.5%. Further, the growth in [13] was 41.6%; in test [14] it was -34.7% (active); in test [15], 3.78% (active); in test [16] it was 4.58% (active); in test [17], 13.6%; in test [18], 22.1%.

As to `O=C1NC(=Nc2ccc(O)cc2)S/C1=C\c1cccs1`, the growth in test [1] is 11.6%; in test [2], 2.94% (active); in test [3], 48.5%; in [4], 84.5%; in test [5], 48.8%; in test [6], 62.6%. For the same compound, the growth in [7] was 38.5%; in test [8], 8.01% (active); in test [9] it was 32.6%; in test [10] it was 32.1%; in [11] it was 32.5%; in [12] it was 35.8%. For the same compound, the growth in [13] was -24.7% (active); in test [14], 27.2%; in test [15] it was 11.8%; in test [16] it was 32.9%; in test [17] it was 59%; in test [18], 13.9%.

With `Cc1ccc(N=Nc2c(N)nn(-c3ccccc3)c2N)cc1`, the growth in [1] was -16.6% (active); in [2], -1.12% (active); in test [3], 41.6%; in test [4], 55.3%; in [5] it was 75%; in [6], 37.2%. The growth in test [7] is 48.3%; in [8], 0.588% (active); in [9], 36.1%; in [10], -5.12% (active); in [11], 21.5%; in test [12], -3.98% (active). Also, the growth was -52.1% (active) in [13]; 23.2% in test [14]; 7.61% (active) in test [15]; 15.6% in test [16]; 46.1% in test [17]; 27.6% in [18].

For `COc1ccc2c(c1)c(-c1cc(-c3cn(C)c4ccc(OC)cc34)on1)cn2C`, the growth in test [1] was 104%; in test [2], 84.6%; in test [3], 97.5%; in [4], 78.5%; in test [5] it was 112%; in test [6], 93.3%. The growth is 87.4% in test [7]; 107% in [8]; 90.3% in test [9]; 95.4% in test [10]; 80.9% in test [11]; 127% in [12]. Moreover, the growth is 116% in test [13]; 91.8% in [14]; 89% in test [15]; 89.1% in [16]; 101% in [17]; 106% in test [18].

Regarding `Nc1nc(C(=O)N/N=C/c2ccc(N3CCOCC3)cc2)nn1-c1ccc(S(N)(=O)=O)cc1`, the growth in test [1] is 104%; in [2], 102%; in test [3], 101%; in test [4], 114%; in test [5], 99.7%; in [6] it was 111%. The growth in test [7] is 94%; in [8], 104%; in test [9] it was 104%; in test [10] it was 102%; in test [11], 108%; in [12], 116%. Moreover, the growth in test [13] is 104%; in test [14], 99.9%; in test [15], 103%; in test [16], 101%; in [17] it was 104%; in test [18], 103%.

Consider `O=C(CN1C(=O)/C(=C/c2ccco2)SC1=S)NCCc1c[nH]c2ccc(F)cc12`, for which the growth was 111% in [1]; 97.8% in [2]; 105% in test [3]; 105% in test [4]; 99.7% in test [5]; 93.7% in test [6]. Also, the growth in test [7] is 104%; in [8] it was 110%; in test [9] it was 95.9%; in test [10], 99.1%; in [11], 103%; in test [12], 97.4%. Also, the growth was 104% in test [13]; 107% in test [14]; 97.5% in test [15]; 96.6% in test [16]; 115% in test [17]; 101% in test [18].

As for `CCOC(=O)c1c(C)nc2ccccc2c1/C=C/c1ccc(OC)cc1`, the growth in test [1] was 56.6%; in test [2], 41.8%; in test [3] it was 57.6%; in test [4], 89.1%; in test [5] it was 54.6%; in [6], 76.1%. For the same compound, the growth is 66% in test [7]; 73.9% in [8]; 81.6% in test [9]; 31.2% in test [10]; 22.2% in test [11]; 53.3% in test [12]. In addition, the growth in test [13] is 61.7%; in test [14], 85.1%; in test [15], 63.9%; in test [16], 55.7%; in test [17], 77.8%; in test [18], 70.7%.
